The list is not random: actives were taken first. Their share in the collection is about 4.7%.
D1 antagonist: antagonists of human D1 dopamine receptor | HEK293 TREx D1 cells, calcium flux, dopamine EC80; hits give low values | activity change, negative = inhibition, % at 10 µM | 360,000 compounds, 3.2% hits; in the data active = activity change below about -30%; note: % is set by controls: 0 for no effect and ±100 for the full control effect
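Tetracycline-induced HEK293 Trex D1 cells, force-coupled to calcium, dye-loaded; compounds added and read 180 s, then EC80 dopamine added and calcium flux tracked kinetically another 180 s.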
TRHR PAM: allosteric enhancers of human TRH receptor | 360,000 compounds, 0.66% hits | enhancement, % at 2 µM | TRHR cells, fluo-8 calcium fluorescence, EC20 TRH enhancement; in the data active = enhancement above about 30%; note: 0% is about no effect
Target sequence (P34981 whole entry, looked up): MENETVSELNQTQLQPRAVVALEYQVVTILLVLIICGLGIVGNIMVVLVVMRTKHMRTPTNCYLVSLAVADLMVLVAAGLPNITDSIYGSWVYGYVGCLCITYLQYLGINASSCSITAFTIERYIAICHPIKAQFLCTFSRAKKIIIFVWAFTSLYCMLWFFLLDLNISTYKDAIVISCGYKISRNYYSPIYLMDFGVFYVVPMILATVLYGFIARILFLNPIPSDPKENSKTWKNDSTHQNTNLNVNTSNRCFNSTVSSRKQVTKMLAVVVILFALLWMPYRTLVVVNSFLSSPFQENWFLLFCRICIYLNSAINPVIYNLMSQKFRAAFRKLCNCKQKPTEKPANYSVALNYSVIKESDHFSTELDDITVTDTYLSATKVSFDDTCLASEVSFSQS
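Enhancer read-out: after compound pinning and an initial kinetic agonist-mode read, an EC20 of TRH (10 nM final) was injected and fluo-8 calcium signal (Ex 480/Em 530) followed at 1 s/cycle for 100 cycles in TRHR-expressing cells.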
TRHR ag: TRH receptor (human) agonism; P34981; TRHR cells, calcium flux fluo-8, FDSS agonist mode; activation, % at 2 µM; 360,000 compounds, 0.18% hits; note: 0% is about no effect
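Steps: seed TRHR cells overnight; add fluo-8 no-wash Ca dye, RT 30 min–1.5 h; record 10 s baseline; pin-transfer compounds; monitor fluorescence 1 cycle/s for the agonist window. Calcium increases flag candidate agonists.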
D1 potentiator: human D1 dopamine receptor positive modulation. P21728. HEK293 TREx D1 cells, calcium flux, dopamine EC20 potentiation. potentiation, % at 10 µM. 360,000 compounds, 0.036% hits. AID 504651; in the data active = potentiation above about 30%; note: 0% is about no effect
D1 agonist: agonists of human D1 dopamine receptor; P21728; HEK293 T-REx D1 cells, calcium flux, agonist mode; activation, % at 2 µM; 360,000 compounds, 1% hits; note: 0% is about no effect
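Tetracycline-induced HEK293 TREx D1 cells, force-coupled to calcium signalling, were dye-loaded with a no-wash calcium kit. Compound was pin-added after a 10 s baseline. Fluorescence was read kinetically at 1 cycle/s for 180 s, with calcium rises flagged as agonism.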
Active calls of the source: *; nt = not tested or not shown; ! = not confirmed by another sample. Cut-off read from the data, not from the text of the source, unless noted: active = activation above about 30%; inactive = the rest.

SMILES	D1 antagonist	TRHR PAM	TRHR ag	D1 potentiator	D1 agonist
CN1CCN(c2ccc(S(=O)(=O)N3CCCCC3)cc2NC(=O)c2ccc3ccccc3c2)CC1	-49.6*	8.7	1.5	-12.6	11.6
CCCCOc1ccc(C(=O)N(Cc2ccc(C(C)C)cc2)C2CCS(=O)(=O)C2)cc1 (stereo not given)	11.3	7.6	2.1	1.4	4.3
COc1ccc(Cl)cc1NC(=O)CSc1nc2sccc2c(=O)[nH]1	6.4	3.8	-1.2	9.9	1.0
Cc1nn(Cc2ccccc2)c(C)c1CCC(=O)O	-82.7*	0.8	0.2	-5.8	0.1
CC(=O)Nc1ccc(S(=O)(=O)N2CCN(Cc3csc(C)n3)CC2)cc1	-1.5	-4.5	1.0	0.4	0.2
COc1ccc(C(=O)NNC(=S)NC(=O)/C=C/c2cccs2)cc1	-34.9*	-0.2	-0.6	5.2	3.0
CC(C)(C)c1ccc(C(=O)NCC(=O)OCc2ccc([N+](=O)[O-])cc2)cc1	-35.0*	-7.0	-0.3	-8.0	10.0
CSc1ccccc1NC(=O)c1ccccc1	-32.0*	7.2	0.1	-6.6	0.0
CCOc1cc(C(=O)Nc2ccc([N+](=O)[O-])cn2)cc(OCC)c1OCC	-50.9*	-2.8	0.0	-5.0	4.2
Cc1cc2nc(CSc3ccccc3)cc(=O)n2[nH]1	-32.9*	-4.6	0.4	1.9	1.9
Cc1cc(NS(=O)(=O)c2ccc(NC(=O)COc3c(C)cc(Br)cc3C)cc2)no1	5.5	2.5	-0.8	-6.1	88.2*!
CC(=O)Oc1ccc(Cl)cc1/C=C/c1cc(OC(C)=O)c2ccccc2n1	-63.4*	-0.1	-1.4	-13.4	1.2
O=C(NCc1ccc(F)cc1)c1ccc(Nc2nc3ccccc3n3nnnc23)cc1	-30.5*	8.6	0.7	-0.8	1.3
Cc1cc2c(s1)c1cnn(Cc3cccc(C)c3F)c(=O)c1n2C	3.9	0.6	1.9	-0.9	4.6
CSc1ccc(CCNC(=O)c2ccc(CS(=O)Cc3ccccc3Cl)o2)cc1 (stereo not given)	-38.0*	-6.9	-0.2	1.0	5.9
Cc1cc(-c2ccc(C)c(S(=O)(=O)NCCCN3CCCCCC3)c2)on1	1.9	12.1	0.7	9.3	0.4
COc1ccc(Br)cc1C1CC(=O)N2CN(C)CSC2=C1C#N (stereo not given)	-7.0	-3.5	0.0	-8.3	2.5
Cc1c(NC(=O)c2cc(-c3ccc(Cl)cc3)on2)c(=O)n(-c2ccccc2)n1C	-7.9	30.4*!	-0.8	-10.0	2.0
CCCN1CCN(CCCNC(=O)c2cc3c(s2)-c2c(C)cccc2OC3)CC1	-38.1*!	-1.8	0.5	-10.4	5.2
Cc1ccc(C(=O)N(CC(=O)NC2CCCC2)c2ccc3c(c2)OCCO3)s1	-54.5*	-6.2	-0.7	-7.5	-0.2
CCCCOc1cccc(C2C(C(=O)c3ccc(C)o3)=C(O)C(=O)N2c2nnc(C)s2)c1 (stereo not given)	9.6	-4.2	2.9	-2.0	7.7
COc1ccc(/C=C(/C#N)c2nc(-c3ccc(-c4ccccc4)cc3)cs2)cc1	1.6	-1.4	-0.9	0.2	0.2
Cc1ccc(N2CC(C(=O)N3CCc4ccccc43)CC2=O)cc1 (stereo not given)	-13.4	0.2	-0.5	-3.2	-1.5
CSc1nc(NCc2ccco2)c2c3c(sc2n1)CN(C)CC3	-42.3*	6.6	0.2	-8.7	0.5
O=C(Nc1ccc(Nc2ccccc2)cc1)c1ccco1	-4.7	2.2	0.1	2.4	3.8
SMILES	D1 antagonist	TRHR PAM	TRHR ag	D1 potentiator	D1 agonist
COc1ccc(NC(=O)C2CCCN(S(=O)(=O)c3ccccc3)C2)c(OC)c1 (stereo not given)	9.4	32.7*	-1.1	-8.0	1.9
Cc1c(C#N)c(N)nc2c3c(sc12)NC(=O)CC3c1ccc(F)cc1 (stereo not given)	-31.0*	-6.3	-0.4	-7.1	0.8
Brc1ccc(-c2csc(NNC3=NCCCCC3)n2)cc1	23.2	2.2	-0.6	5.6	0.3
COc1ccc(NC(=O)Cn2ccn(-c3ccc(F)c(F)c3)c(=O)c2=O)cc1Cl	1.8	-2.5	0.2	0.7	1.5
CCOC(=O)C1CCCN(C(=O)c2ccc(NC(=O)c3nsc4ccccc34)cc2)C1 (stereo not given)	-8.9	5.2	-0.6	-1.0	3.8
C=CCOC(=O)C1=C(C)NC(=O)NC1/C=C/c1ccccc1 (stereo not given)	-30.5*	4.3	-0.4	-3.9	1.2
Cc1ccccc1NC(=O)N1CCC(C(=O)c2ccc(F)cc2)CC1	17.7	1.1	0.3	-3.2	3.2
Cc1ccc(Cl)cc1-n1ncc2c(N3CCN(Cc4ccccc4)CC3)ncnc21	-45.2*	-5.1	-0.8	-2.2	-2.3
COc1ccc(-c2noc(-c3ccccc3NC(=O)c3cc(OC)c(OC)c(OC)c3)n2)cc1	16.1	-2.9	0.5	-2.2	-0.2
COc1c(NC(C)=O)c2ccccc2c2ccccc12	1.2	38.3*	0.3	-4.8	-0.6
CCC(Cc1ccccc1)NC(=O)Cn1ncc2c3ccccc3n(Cc3ccccc3)c2c1=O (stereo not given)	-19.4	1.5	-0.3	-4.4	9.3
COc1ccc(-n2c(/C=C/c3ccccc3F)nc3cc(OC)c(OC)cc3c2=O)cc1Cl	4.0	-3.1	-0.6	0.1	-3.2
COC(=O)c1sc(S(=O)(=O)N2CCN(c3ccc(OC)cc3)CC2)c(C(=O)OC)c1C	-40.0*!	-1.0	-1.6	-0.3	3.4
CCCOc1ccc(NC(=O)CC2C(=O)N(c3ccc(Cl)cc3)C(=O)N2CCc2ccncc2)cc1 (stereo not given)	-34.9*	-5.4	2.0	-3.5	27.5
COc1ccc(Cl)cc1NC(=O)c1cc2nc(-c3ccc(C)cc3)cc(C(F)(F)F)n2n1	15.1	3.9	3.2	-0.9	0.3
CCOC(=O)C1CCN(c2ncnc3c2[nH]c2cccc(OC)c23)CC1	-11.3	9.1	-0.5	-4.2	-0.2
Cn1nnnc1Sc1ncnc2scc(-c3cccc(C#N)c3)c12	-1.0	-4.5	-0.9	-3.3	0.9
CCc1ccc(-c2nc(CN3CCC(C(=O)NCCc4ccc(OC)c(OC)c4)CC3)c(C)o2)cc1	-24.6	-3.2	0.5	-6.2	30.2*
NC(=O)C1CN(C(=O)c2nn(Cc3ccccc3)c(=O)c3ccccc23)c2ccccc2O1 (stereo not given)	25.8	36.8*	-0.2	4.8	5.1
Cc1ccc(OCC(=O)Nn2c(C)nc3ccccc3c2=O)c(C(C)C)c1	-22.0	3.5	-0.7	5.2	34.9*
O=C(COc1ccccc1)NCCc1csc(-c2ccc(Cl)cc2)n1	-49.3*	2.4	-0.3	-2.5	13.7
Cc1ccccc1NC(=O)CSc1ccc(-c2cccs2)nn1	5.0	7.6	0.3	-2.4	4.3
Cc1ccc(-n2nc3c(=O)n(CC(=O)NC(C)C)nc(C)c3c2C)cc1	-34.7*	5.6	-0.7	-1.8	0.7
COc1cc(/C=C2\SC(=S)N(CC(=O)NC(C)(C)C)C2=O)cc(OC)c1OC	-61.2*	-2.7	1.6	-10.1	11.5
CCn1cnnc1SCC(=O)NCC1COc2ccccc2O1 (stereo not given)	4.8	8.2	0.4	0.8	1.8
CN1CCN(C(=O)CCn2c(=O)c3cccn3c3cccnc32)CC1	-0.6	-0.7	0.1	-3.4	5.5
CCOC(=O)Cn1nnnc1CN(Cc1ccccc1)Cc1cc2cc(CC)ccc2[nH]c1=O	-39.2*	-0.2	-0.2	-4.6	1.7
CCOC(=O)c1c(C)[nH]c(C)c1C(=O)COC(=O)/C=C/c1ccc(OC(F)F)cc1	2.7	1.4	0.1	33.2*	1.9
COc1ccc(Cc2nc3ccccc3n2Cc2ccccc2C)cc1	-15.4	-2.9	0.6	-2.5	22.9

Source: PubChem BioAssay (National Center for Advancing Translational Sciences (NCATS))
